Measurements: PubChem BioAssay (NCI)
This is part of a sample that, as a whole, favours compounds with a hit. Of some 83,000 tested, about 20% had one in any assay.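 48-hour exposure, single concentration, 96-well plates; percent growth endpoint where 0 means no net growth. Active: below 10.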 Values without a mark were called inactive. The source made the active and inactive calls.

tested on: NCI/ADR-RES ovarian; experiment: NCI-60 one-dose screen, 48 h (100 = growth as untreated, 0 = no growth, -100 = all killed); details: 10 µM unless noted

Compound	growth
S=c1[nH]nc2ccccn12	100%
N#CC1C(=N)Cc2ccccc2-c2ccccc21 (centres undefined)	1.44% (active)
COc1c(N)c2c(c([N+](=O)[O-])c1OC)C(=O)OC2	114%
CC(=O)O[C@H]1CC[C@@]2(C)C(=CC[C@@H]3[C@@H]2CC[C@]2(C)C(=O)N(O)C(=O)C[C@@H]32)C1	100%
C/C(=N\NC(=O)C(C)SC(C)C(=O)N/N=C(\C)c1cccnc1)c1cccnc1 (centres undefined)	108%
Cc1cc(Nc2ccc(F)cc2)nc(N2CCN(c3ccnc4cc(Cl)ccc34)CC2)n1	13.5%
COC(=O)[C@@H]1[C@H]2C[C@H]3c4[nH]c5cc(OC)ccc5c4CCN3C[C@@H]2C[C@H](OC(=O)/C=C/c2ccnc(OC)c2)[C@H]1OC	81.6%
Fc1cccc(-c2[nH]nc3nc(Nc4cccnc4)sc23)c1	21.6%
O=C(c1ccccc1)C(CN1CCOCC1)c1ccccc1 (centres undefined)	18.8%
CCOc1ccc(NC(=O)c2ccccc2-c2ccccc2C(=O)O)cc1	108%
Cc1ccc(Nc2c(C(N)=O)cnc3ccc(S(=O)(=O)Nc4cc(C)on4)cc23)cc1	101%
Cn1cc(-c2csc(-c3cn(C(=O)OC(C)(C)C)c4ccc(Br)cc34)n2)c2cccnc21	82.5%
Cc1cc(C)nc(NC(N)=NCCc2ccccc2)n1	85.9%
O=C(N/N=C\c1ccccc1O)C1CC1	92.8%
CC(C)=CCC/C(C)=C/CC/C(C)=C/CC/C(C)=C/CSC[C@H](NC(=O)CCCCCN1CCN(C)CC1)C(=O)NC1CCCCC1	86.9%
Oc1cccc2oc(=S)[nH]c12	102%
COc1ccc(C(=O)c2cc(OC)c(OC)c(OC)c2)cc1/C=C/C(=O)c1cc(OC)c(OC)c(OC)c1	81.1%

Compound	growth
O=C(NC1=CC(=O)c2ccccc2C1=O)c1ccccc1	16.6%
COc1ccc2[nH]cc(-c3nc(-c4c[nH]c5ncccc45)cs3)c2c1	47%
C#Cc1cc2c(N)c(C(=O)c3cc(OC)c(OC)c(OC)c3)[nH]c2cc1OC	21.9%
COc1cc2[nH]c(C(=O)c3cc(OC)c(OC)c(OC)c3)c(N)c2cc1C#CCO	37.8%
Cn1c2c(c3ccc(Cl)cc31)-n1cccc1C2=O	99.7%
Cn1cc(-c2nc(-c3cn(C)c4ncccc34)cs2)c2cc(F)ccc21	10.8%
Oc1ccccc1/C=N\NC(=S)Nc1ccc(F)cc1	-2.4% (active)
CC1c2ccccc2N(S(=O)(=O)c2ccccc2)C1C (centres undefined)	70.4%
CC(C)=CCC/C(C)=C/CC/C(C)=C/CSC[C@H](NC(=O)CCCCCN1CCN(C)CC1)C(=O)NC1CCCCCC1	72.3%
O=[N+]([O-])c1ccc(/C=N\Nc2ccccc2)cc1	60%
C(=C\c1c[nH]c2ccccc12)/c1ccc2ccccc2n1	72.1%
Cn1cc(-c2csc(-c3c[nH]c4ccc(F)cc34)n2)c2cccnc21	9.55% (active)
Nc1c(Cl)cc(N=Nc2ccccc2)cc1Cl	100%
CC(=O)O[C@H]1CC[C@@]2(C)[C@@H](CC[C@@H]3[C@@H]2CC(=O)[C@@]2(C)[C@H]3C[C@@H](C3CCCC3=O)[C@@H]2C(C)=O)C1 (some centres undefined)	104%
CC(=O)Oc1ccccc1C(=O)/C=C/c1cccc([N+](=O)[O-])c1	74.3%
O=C(O)c1cccc2c1C(=O)N(c1ccc3c(c1)Cc1ccccc1-3)C2=O	116%
Brc1ccc2[nH]cc(-c3nc(-c4c[nH]c5ncccc45)cs3)c2c1	32.7%
